Experimental findings from publication PMC7862700, “An all-to-all approach to the identification of sequence-specific readers for epigenetic DNA modifications on cytosine” are described below.

Common to all, as to experiment: DAPPL (digital affinity profiling via proximity ligation, sequencing); 10 mM Tris-HCl pH 7.5, 50 mM NaCl, 1 mM DTT, 4% glycerol, room temperature, 30 min; GST-TFs on glutathione beads, 16-mer random dsDNA library, 0.1% formaldehyde crosslink after washing; high values mean tight binding
Common to all, as to conditions: protein: recombinant; tags: N-terminal GST; dsDNA, one strand shown

Experiment [1] addresses T1, ELK1 (Homo sapiens, UniProt P19419 1-428).
T1 sequence: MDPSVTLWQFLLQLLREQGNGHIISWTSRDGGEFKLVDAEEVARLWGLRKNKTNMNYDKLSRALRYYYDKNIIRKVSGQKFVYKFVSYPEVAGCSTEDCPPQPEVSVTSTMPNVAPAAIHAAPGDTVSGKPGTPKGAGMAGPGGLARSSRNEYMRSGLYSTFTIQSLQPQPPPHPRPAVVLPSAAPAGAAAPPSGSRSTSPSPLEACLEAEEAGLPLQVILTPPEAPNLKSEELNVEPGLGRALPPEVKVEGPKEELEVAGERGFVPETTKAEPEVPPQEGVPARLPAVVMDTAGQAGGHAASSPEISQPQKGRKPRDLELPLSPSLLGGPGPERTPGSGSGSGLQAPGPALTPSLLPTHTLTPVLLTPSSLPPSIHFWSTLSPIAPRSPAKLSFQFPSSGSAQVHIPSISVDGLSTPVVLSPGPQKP
A digest of the protocol:
(§1)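 GST fusions of human transcription factors were expressed in yeast and captured with glutathione beads. Once given DNA barcodes and pooled alongside a tag-only sample, they were incubated for 30 min at room temperature with 200 nmole of a random double-stranded 16-mer DNA library in Tris/NaCl/DTT/glycerol buffer, then washed, crosslinked (0.1% formaldehyde), proximity-ligated, PCR-amplified and sequenced on an Illumina NextSeq500. The binding signal of each hexamer is its read frequency for a factor divided by its frequency for the tag-only sample.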

Experiment [2] addresses T2, GABPA (Homo sapiens, UniProt Q06546 1-454).
T2 sequence: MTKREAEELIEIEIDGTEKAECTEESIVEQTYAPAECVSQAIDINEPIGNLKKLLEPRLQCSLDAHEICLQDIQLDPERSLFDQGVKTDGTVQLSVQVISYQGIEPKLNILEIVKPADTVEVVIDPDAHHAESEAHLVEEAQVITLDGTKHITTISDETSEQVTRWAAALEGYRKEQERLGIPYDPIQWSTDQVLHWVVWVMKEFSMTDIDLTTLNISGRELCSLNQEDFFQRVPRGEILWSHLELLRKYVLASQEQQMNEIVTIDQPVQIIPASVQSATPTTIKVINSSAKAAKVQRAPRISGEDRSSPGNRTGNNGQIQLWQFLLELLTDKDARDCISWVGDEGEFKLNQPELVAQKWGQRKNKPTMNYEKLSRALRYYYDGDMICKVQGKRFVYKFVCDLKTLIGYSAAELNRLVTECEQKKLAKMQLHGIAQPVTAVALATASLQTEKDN
The method, boiled down: as §1

In experiment [3] the target is ELF1 (Homo sapiens, UniProt P32519 1-619). A digest of the protocol:
as §1

Experiment [4] addresses T3, EHF (Homo sapiens, UniProt Q9NZC4 1-300).
T3 sequence: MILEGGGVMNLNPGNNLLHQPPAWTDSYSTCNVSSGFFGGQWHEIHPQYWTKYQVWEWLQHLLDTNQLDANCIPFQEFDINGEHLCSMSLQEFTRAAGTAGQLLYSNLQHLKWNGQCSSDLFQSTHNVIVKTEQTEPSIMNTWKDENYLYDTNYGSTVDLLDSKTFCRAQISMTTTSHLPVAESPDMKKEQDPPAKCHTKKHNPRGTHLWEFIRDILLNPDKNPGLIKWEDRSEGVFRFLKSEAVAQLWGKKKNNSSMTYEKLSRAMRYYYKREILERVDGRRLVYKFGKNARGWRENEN
A digest of the protocol: as §1

The target in experiment [5] is SPIB (Homo sapiens, UniProt Q01892 1-262). A digest of the protocol: as §1
The target in experiment [6] is T4, FEV (Homo sapiens, UniProt Q99581 1-238).
T4 sequence: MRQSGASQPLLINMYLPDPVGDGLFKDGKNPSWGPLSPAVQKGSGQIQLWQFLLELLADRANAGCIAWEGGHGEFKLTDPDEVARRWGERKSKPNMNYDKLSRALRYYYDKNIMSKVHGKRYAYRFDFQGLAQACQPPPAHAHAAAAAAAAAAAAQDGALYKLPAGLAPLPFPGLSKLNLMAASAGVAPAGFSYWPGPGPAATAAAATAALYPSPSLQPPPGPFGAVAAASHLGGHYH
A digest of the protocol:
as §1

The target of experiment [7] is ETV5 (Homo sapiens, UniProt P41161 1-510). The method, boiled down: as §1
The target of experiment [8] is ELF4 (Homo sapiens, UniProt Q99607 1-663). A digest of the protocol:
as §1

The target in experiment [9] is T5, ELK4 (Homo sapiens, UniProt P28324-2 1-405).
T5 sequence: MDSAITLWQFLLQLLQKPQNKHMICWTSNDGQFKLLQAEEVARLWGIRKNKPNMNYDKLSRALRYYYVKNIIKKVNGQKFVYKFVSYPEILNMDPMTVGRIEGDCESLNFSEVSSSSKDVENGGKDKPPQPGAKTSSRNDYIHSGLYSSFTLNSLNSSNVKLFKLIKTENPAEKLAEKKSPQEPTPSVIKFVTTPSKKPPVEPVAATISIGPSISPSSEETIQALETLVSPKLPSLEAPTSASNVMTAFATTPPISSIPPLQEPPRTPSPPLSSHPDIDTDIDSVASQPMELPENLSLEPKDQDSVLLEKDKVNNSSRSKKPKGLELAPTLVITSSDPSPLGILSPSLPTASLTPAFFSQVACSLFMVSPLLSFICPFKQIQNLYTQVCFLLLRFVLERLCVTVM
A digest of the protocol:
as §1

Experiment [10] deals with T6, ETV2 (Homo sapiens, UniProt O00321 1-342).
T6 sequence: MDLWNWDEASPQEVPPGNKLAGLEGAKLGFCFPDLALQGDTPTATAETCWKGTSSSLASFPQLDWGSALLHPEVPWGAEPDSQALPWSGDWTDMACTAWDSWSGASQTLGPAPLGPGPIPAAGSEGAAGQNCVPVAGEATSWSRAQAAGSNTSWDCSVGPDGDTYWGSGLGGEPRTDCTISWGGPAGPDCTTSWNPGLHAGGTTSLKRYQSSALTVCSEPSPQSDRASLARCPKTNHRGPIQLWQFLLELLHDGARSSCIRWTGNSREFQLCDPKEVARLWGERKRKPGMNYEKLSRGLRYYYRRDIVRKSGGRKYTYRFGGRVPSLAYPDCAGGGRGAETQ
The method, boiled down: as §1

The target of experiment [11] is ETV1 (Homo sapiens, UniProt P50549 1-477). A digest of the protocol: as §1
Experiment [12] concerns the target T7, ERF (Homo sapiens, UniProt P50548 1-548).
T7 sequence: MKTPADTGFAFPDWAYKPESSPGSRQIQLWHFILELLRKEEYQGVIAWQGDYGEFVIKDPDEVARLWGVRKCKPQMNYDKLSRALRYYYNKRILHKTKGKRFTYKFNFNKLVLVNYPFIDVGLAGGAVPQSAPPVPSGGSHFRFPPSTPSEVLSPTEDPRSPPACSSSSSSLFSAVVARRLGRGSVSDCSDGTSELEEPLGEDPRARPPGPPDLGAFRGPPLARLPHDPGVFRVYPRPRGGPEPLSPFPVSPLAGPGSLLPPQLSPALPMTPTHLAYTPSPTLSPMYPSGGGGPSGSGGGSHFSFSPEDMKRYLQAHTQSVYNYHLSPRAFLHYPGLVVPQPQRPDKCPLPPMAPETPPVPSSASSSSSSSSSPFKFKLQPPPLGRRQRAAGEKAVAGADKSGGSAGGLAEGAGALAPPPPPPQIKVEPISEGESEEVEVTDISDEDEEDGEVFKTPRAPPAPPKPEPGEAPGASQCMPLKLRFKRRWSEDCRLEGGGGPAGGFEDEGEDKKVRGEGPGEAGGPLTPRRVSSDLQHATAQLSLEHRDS
The method, boiled down:
as §1

Experiment [13] has as its target T8, ETV3L (Homo sapiens, UniProt Q6ZN32 1-361).
T8 sequence: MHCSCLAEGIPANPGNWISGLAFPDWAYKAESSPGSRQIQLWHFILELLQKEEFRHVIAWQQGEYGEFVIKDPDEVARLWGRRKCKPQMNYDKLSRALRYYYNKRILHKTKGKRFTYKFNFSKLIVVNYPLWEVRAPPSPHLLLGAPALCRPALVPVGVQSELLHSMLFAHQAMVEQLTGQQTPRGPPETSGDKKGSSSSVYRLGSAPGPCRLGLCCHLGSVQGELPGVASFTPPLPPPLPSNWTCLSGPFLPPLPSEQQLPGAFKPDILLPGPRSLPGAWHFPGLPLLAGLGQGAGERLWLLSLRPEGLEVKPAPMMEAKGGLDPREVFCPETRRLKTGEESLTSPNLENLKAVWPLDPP
A digest of the protocol:
as §1

The target of experiment [14] is T9, ETS2 (Homo sapiens, UniProt P15036 1-469).
T9 sequence: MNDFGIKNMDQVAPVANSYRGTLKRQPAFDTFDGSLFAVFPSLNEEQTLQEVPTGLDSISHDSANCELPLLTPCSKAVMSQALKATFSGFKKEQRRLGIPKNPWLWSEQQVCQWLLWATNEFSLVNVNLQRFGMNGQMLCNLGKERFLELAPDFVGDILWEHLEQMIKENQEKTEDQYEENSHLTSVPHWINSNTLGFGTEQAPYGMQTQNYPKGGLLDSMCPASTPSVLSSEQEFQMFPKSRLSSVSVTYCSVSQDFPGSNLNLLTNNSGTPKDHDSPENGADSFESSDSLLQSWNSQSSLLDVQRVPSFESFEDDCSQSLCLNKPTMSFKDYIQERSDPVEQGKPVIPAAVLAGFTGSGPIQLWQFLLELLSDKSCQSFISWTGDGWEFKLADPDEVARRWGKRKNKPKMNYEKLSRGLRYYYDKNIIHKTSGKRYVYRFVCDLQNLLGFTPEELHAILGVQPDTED
A digest of the protocol: as §1

For experiment [15], the target named is T10, SPDEF (Homo sapiens, UniProt O95238 1-335).
T10 sequence: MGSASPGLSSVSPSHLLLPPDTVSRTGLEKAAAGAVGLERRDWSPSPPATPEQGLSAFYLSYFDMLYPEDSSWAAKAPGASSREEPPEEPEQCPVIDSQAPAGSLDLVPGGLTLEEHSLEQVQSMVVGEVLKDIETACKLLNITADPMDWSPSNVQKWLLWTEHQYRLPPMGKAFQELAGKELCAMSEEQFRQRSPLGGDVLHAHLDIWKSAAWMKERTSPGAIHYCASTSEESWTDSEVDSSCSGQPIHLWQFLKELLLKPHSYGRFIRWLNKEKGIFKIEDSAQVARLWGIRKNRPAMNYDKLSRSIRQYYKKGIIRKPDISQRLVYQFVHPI
The method, boiled down: as §1

The target of experiment [16] is T11, ETV7 (Homo sapiens, UniProt Q9Y603 1-341).
T11 sequence: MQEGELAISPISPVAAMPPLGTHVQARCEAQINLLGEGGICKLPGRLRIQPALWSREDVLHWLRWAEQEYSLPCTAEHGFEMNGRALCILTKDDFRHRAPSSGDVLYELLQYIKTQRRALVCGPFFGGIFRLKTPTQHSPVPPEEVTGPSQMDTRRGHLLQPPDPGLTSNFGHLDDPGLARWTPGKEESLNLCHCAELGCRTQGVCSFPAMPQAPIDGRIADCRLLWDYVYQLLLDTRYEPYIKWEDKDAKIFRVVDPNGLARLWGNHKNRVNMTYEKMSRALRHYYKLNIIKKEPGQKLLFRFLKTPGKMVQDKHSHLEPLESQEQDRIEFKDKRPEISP
A digest of the protocol:
as §1

Experiment [17] has as its target T12, ETV3 (Homo sapiens, UniProt P41162-2 1-143).
T12 sequence: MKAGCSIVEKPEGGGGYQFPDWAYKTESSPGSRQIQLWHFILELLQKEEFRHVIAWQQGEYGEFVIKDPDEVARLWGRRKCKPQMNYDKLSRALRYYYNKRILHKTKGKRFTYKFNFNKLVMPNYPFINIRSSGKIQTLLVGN
The method, boiled down:
as §1

Experiment [18] addresses ETV6 (Homo sapiens, UniProt P41212 1-452). A digest of the protocol:
as §1

ELF4, sequence (Q99607 whole entry): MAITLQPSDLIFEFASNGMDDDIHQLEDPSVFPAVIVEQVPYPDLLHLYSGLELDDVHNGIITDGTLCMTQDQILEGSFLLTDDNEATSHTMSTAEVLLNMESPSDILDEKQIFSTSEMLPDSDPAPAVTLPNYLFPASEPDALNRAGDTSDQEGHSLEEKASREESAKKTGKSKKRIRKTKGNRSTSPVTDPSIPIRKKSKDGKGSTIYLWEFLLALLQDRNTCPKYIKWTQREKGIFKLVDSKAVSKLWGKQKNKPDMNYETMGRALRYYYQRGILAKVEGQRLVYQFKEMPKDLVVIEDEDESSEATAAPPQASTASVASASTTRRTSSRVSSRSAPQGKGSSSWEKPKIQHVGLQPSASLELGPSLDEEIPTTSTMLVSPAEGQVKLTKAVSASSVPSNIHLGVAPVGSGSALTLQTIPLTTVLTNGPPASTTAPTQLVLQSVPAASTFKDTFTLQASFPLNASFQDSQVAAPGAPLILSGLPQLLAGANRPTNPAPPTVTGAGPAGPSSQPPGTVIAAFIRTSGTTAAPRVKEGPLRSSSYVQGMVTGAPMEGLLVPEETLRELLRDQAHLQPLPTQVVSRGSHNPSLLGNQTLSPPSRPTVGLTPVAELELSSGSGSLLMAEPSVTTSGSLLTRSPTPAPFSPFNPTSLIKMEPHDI
ETV5, sequence (P41161 whole entry): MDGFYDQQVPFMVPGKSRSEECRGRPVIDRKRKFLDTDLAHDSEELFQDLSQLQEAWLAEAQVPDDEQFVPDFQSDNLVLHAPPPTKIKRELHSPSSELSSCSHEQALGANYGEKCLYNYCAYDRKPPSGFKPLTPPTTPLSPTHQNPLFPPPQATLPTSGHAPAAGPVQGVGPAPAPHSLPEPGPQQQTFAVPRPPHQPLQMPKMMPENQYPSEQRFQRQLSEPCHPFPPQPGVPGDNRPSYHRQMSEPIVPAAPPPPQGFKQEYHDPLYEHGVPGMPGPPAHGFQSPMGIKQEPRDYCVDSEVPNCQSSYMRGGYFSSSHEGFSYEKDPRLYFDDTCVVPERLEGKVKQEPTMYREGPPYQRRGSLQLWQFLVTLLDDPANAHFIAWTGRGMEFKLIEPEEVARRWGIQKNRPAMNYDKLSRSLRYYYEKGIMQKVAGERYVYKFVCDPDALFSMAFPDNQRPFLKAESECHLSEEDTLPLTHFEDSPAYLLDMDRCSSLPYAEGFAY
ETV1, sequence (P50549 whole entry): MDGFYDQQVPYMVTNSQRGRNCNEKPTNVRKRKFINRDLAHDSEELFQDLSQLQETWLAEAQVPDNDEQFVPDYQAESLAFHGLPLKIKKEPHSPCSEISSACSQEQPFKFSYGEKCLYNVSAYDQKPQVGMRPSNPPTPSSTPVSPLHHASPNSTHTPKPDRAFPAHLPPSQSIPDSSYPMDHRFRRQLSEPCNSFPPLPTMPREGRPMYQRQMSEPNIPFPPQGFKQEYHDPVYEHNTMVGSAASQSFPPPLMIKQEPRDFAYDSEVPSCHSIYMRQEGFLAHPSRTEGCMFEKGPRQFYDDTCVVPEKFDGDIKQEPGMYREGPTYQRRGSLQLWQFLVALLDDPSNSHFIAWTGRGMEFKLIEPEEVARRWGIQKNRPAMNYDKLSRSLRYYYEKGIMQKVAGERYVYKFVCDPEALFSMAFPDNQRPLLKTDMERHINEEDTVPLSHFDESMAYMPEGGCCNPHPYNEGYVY
SPIB, sequence (Q01892 whole entry): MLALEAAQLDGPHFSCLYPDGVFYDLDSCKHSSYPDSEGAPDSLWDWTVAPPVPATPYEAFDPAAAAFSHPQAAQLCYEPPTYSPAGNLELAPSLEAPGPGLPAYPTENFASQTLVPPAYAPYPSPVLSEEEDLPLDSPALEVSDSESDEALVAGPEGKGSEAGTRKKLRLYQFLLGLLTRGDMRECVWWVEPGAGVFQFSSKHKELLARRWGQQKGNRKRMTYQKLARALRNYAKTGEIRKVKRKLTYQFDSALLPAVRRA
ELF1, sequence (P32519 whole entry): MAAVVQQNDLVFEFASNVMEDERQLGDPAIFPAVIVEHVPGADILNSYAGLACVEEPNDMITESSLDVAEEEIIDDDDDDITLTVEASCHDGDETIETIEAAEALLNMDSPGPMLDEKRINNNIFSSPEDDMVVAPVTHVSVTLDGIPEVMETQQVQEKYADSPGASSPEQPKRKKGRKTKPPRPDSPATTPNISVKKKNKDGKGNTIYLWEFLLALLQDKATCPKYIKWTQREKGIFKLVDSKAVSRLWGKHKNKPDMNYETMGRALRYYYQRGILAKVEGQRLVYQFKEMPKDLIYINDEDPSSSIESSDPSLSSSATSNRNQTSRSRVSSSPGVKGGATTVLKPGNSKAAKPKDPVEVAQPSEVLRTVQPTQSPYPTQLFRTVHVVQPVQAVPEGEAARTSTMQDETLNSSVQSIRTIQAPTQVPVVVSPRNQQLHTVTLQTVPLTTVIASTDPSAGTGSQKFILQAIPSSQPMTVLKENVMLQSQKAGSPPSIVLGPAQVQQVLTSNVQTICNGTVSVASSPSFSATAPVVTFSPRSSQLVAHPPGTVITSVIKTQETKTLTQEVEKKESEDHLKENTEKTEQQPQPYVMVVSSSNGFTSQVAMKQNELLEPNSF
ETV6, sequence (P41212 whole entry): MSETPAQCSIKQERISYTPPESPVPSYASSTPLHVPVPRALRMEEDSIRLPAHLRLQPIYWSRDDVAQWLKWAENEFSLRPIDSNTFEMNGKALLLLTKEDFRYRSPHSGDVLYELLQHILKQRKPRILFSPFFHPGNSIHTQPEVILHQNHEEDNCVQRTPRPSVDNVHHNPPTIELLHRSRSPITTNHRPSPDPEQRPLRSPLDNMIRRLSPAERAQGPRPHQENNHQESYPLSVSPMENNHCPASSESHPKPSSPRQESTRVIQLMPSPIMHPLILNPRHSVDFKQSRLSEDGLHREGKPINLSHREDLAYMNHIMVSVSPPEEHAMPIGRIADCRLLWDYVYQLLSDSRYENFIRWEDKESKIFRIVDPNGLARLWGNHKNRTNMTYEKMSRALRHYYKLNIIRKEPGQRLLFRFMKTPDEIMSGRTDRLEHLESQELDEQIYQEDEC

Turning to TTGTCA, the binding signal in experiment [1] is 1.04 fold enrichment (6-mer frequency, TF over GST control); in [2], 1.08 fold enrichment (6-mer frequency, TF over GST control); in experiment [3], 1.13 fold enrichment (6-mer frequency, TF over GST control); in [4], 1.11 fold enrichment (6-mer frequency, TF over GST control); in [5] it was 1.21 fold enrichment (6-mer frequency, TF over GST control); in [6], 1.06 fold enrichment (6-mer frequency, TF over GST control). Also, the binding signal in [7] was 1.05 fold enrichment (6-mer frequency, TF over GST control); in experiment [8], 1.14 fold enrichment (6-mer frequency, TF over GST control); in [9], 1.21 fold enrichment (6-mer frequency, TF over GST control); in [10] it was 1.02 fold enrichment (6-mer frequency, TF over GST control); in experiment [11] it was 1.15 fold enrichment (6-mer frequency, TF over GST control); in [12], 1.3 fold enrichment (6-mer frequency, TF over GST control). Further, the binding signal is 1.17 fold enrichment (6-mer frequency, TF over GST control) in [13]; 1.11 fold enrichment (6-mer frequency, TF over GST control) in experiment [14]; 1.06 fold enrichment (6-mer frequency, TF over GST control) in experiment [15]; 1.2 fold enrichment (6-mer frequency, TF over GST control) in experiment [16]; 1.16 fold enrichment (6-mer frequency, TF over GST control) in experiment [17]; 1.07 fold enrichment (6-mer frequency, TF over GST control) in experiment [18].
